Measurements reported in PubChem BioAssay (NCI).
This is part of a sample that, as a whole, favours compounds with a hit. Of some 83,000 tested, about 20% had one in any assay.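 Assay: single dose, 48 h. Readout: percent growth (0 = no net growth; negative = cell death). Active: <10.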 A number with no mark means an inactive call. Calls of active or inactive are those of the source.

The compounds below were run on MDA-MB-468 breast (assay: NCI-60 one-dose screen, 48 h (100 = growth as untreated, 0 = no growth, -100 = all killed)). Conditions: 10 µM unless noted.
Compound `COc1ccc2nc(Cl)c(/C=C/C(=O)c3ccc(NC(=O)CSc4nnc(-c5ccc(Cl)c(Cl)c5)n4-c4ccccc4)cc3)cc2c1` has a growth of 98.2%. With `CCOC(=O)c1c(NC(=O)c2ccc(F)cc2F)sc2c1CCC(=O)C2` the growth was 95.2%. Work on `CS(=O)(=O)Nc1cc(-c2ccc3ncc(C#N)c(N[C@H](CO)c4ccccc4)c3c2)cnc1Cl` yielded a growth of 14.5%. `C=CCSc1nc2ccccc2cc1/C=N/O` gave a growth of 82%. For `COc1ccc2[nH]c(=O)c(/C=C/C(=O)c3ccc(Nc4nccc(-c5ccc6ccccc6c5)n4)cc3)cc2c1`, the growth was 103%. `COc1ccc(-c2nn(-c3ccc(NC(=O)c4ccc(Cl)c(C(F)(F)F)c4)cc3)cc2-c2ccncc2)cc1Cl` was tested, and the growth was 9.51% (active). Work on `COc1ccc(C2=NN(c3ccc(S(N)(=O)=O)cc3)C(c3cn(-c4ccccc4)nc3-c3ccc(Cl)cc3)C2)cc1` (stereo not given) yielded a growth of 106%. With `COc1cccc(/C=C2\COc3ccc(O)c(O)c3C2=O)c1OC` the growth was -19.2% (active). `CC1=NN(c2ccccc2)C(=O)C1C(=O)c1ccccc1` (stereo not given) showed a growth of 83.4%. In the case of `CCN1C(=O)N(CC)C2C1NN=c1s/c(=C\c3ccc(C(F)(F)F)cc3)c(=O)n12` (stereo not given), the growth is reported as 9.87% (active). In the case of `COc1ccc(-c2nnc(SCC(=O)c3ccccc3)o2)cc1`, the growth is reported as 91.5%. `COc1cc(C(=O)NC(=S)NCc2ccncc2)cc(OC)c1OC` was tested, and the growth was 94.2%. In the case of `CN(C)C1=NCCN1`, the growth is reported as 108%. With `CS(=O)/C(C#N)=C\C=C\c1cccc(Cl)c1` (stereo not given) the growth was 3.26% (active). Compound `COc1ccc(C(=O)c2c(N)nc3n2CCCC3)cc1OC` has a growth of 97.7%. `NC(=N\N=C/c1ccc(O)cc1)/C(N)=N\N=C/c1ccc(O)cc1` gave a growth of 103%. Compound `CCCCCCCCCCCCCCCCCCSC1=CC(=O)C(OC)=C(OC)C1=O` has a growth of 105%. In the case of `CC(=O)O[C@H]1CC[C@]2(C)[C@H]3C(=O)C=C4[C@@H]5C[C@](C)(C(=O)N6CCCNCC6)CC[C@]5(C)CC[C@@]4(C)[C@]3(C)CC[C@H]2C1(C)C`, the growth is reported as -85.2% (active). In the case of `N#Cc1c2cccnc2c2nnc3cc(Cl)c(Cl)cc3n12`, the growth is reported as -56% (active). For `CCN1CCN(Cc2ccc(NC(=O)Nc3cccc(-n4ccc5c(NC(=O)c6ccccc6)nccc54)c3)cc2C(F)(F)F)CC1`, the growth was 20.2%. With `CON1C(=O)CC[C@]2(C)[C@H]3CC[C@@H]4C([C@@]5(C)CCC(=O)O5)CC[C@@]4(C)[C@]3(C)CC[C@H]2C1(C)C` (stereo not given in full) the growth was 94.4%. `COC(=O)C1=C(C(=O)OC)C23C=C(C)C1C2=C(C)C1(CC1)[C@@](C)(O)C3=O` (stereo not given in full) was tested, and the growth was -54.2% (active). `O=C(c1ccccc1O)N1CCCC1` was tested, and the growth was 94.1%. For `Cc1cccc(-c2cn3ccnc3c(-c3ccc4ncn(Cc5ccccc5)c4c3)n2)c1`, the growth was 83.4%. `Cn1[nH]cc(/C=N/C(N)=O)c1=O` was tested, and the growth was 119%. `O=c1oc2ccc3ccccc3c2cc1-c1ccnc2[nH]c(=S)[nH]c(=O)c12` gave a growth of 97.1%. `CC1CCN(S(=O)(=O)c2ncsc2-c2ccccc2)CC1` was tested, and the growth was 94.4%. Work on `CC(=O)N1C(=S)NC(=O)C1Cn1c(-c2ccccc2)nc2ccccc21` (stereo not given) yielded a growth of 96.8%. With `O=C(CCCCCCN1CC(=O)N2[C@@H](c3cccs3)c3[nH]c4ccccc4c3C[C@H]2C1=O)NO` the growth was 41.6%. `N/C(=N\OC(=O)c1ccccc1)C(C(=O)NOC(=O)c1ccccc1)C1CCCCC1` (stereo not given) showed a growth of 80.8%. For `C=C1CC[C@@H]2[C@](C)(COC(C)=O)[C@H](OC(C)=O)CC[C@@]2(C)[C@@H]1CC(Nc1ccc(S(=O)(=O)Nc2nc(C)cc(C)n2)cc1)C1=CCOC1=O` (stereo not given in full), the growth was 41%. With `C=CCn1ccc(=O)nc1SC` the growth was 115%. For `CC1OC2CC(=O)OC2C2=C1C(=O)c1c(O)cccc1C2=O` (stereo not given), the growth was -73.4% (active). With `O=C(N/N=C1\c2ccccc2-c2cccc(C(=O)O)c21)c1ccc(O)cc1` the growth was 90.8%. For `Cc1cc(N(CCNc2ccnc3cc(Cl)ccc23)Cc2cccs2)nc(Cl)n1`, the growth was -65.2% (active). Work on `O=c1n(CC2CO2)c(=O)n(CC2CO2)n1CC1CO1` (stereo not given) yielded a growth of 25.6%. Compound `COC(=O)/C=C1/CCCCC1(C)C(=O)OC` (stereo not given) has a growth of 103%. Compound `CN(C[C@H]1Cc2c(cccc2N2CCN(Cc3ccccn3)CC2)CN1)[C@H]1CCCc2cccnc21` has a growth of 63.4%. With `CSc1ccc2c(c1)N(C(=O)/C(C#N)=C/c1c[nH]c3ccccc13)c1ccccc1S2` the growth was 12%. `CC(=O)n1nc(C(=O)OC(C)(C)c2ccccc2)c2ccccc21` gave a growth of 93.3%.
